# From article PMC7862700, “An all-to-all approach to the identification of sequence-specific readers for epigenetic DNA modifications on cytosine”
# Columns and labels:
# Experiment in all cases: DAPPL (digital affinity profiling via proximity ligation, sequencing); 10 mM Tris-HCl pH 7.5, 50 mM NaCl, 1 mM DTT, 4% glycerol, room temperature, 30 min; GST-TFs on glutathione beads, 16-mer random dsDNA library, 0.1% formaldehyde crosslink after washing; high values mean tight binding
# [1] = molecular target: T1, FEV (Homo sapiens, UniProt Q99581 1-238); settings: protein: recombinant; tags: N-terminal GST; dsDNA, one strand shown
# T1 sequence: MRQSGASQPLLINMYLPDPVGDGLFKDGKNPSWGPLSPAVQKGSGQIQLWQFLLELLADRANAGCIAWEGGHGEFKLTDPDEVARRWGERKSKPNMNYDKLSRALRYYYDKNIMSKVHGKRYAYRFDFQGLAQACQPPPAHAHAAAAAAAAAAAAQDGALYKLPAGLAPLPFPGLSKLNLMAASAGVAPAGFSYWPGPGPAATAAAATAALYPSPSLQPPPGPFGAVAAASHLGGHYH
# Summary of the method: (§1)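 Pools were built from human transcription factors expressed in yeast as GST fusions, captured on glutathione beads and DNA-barcoded, along with a tag-only sample. Incubation with 200 nmole of a 16-mer random double-stranded DNA library lasted 30 min at room temperature in Tris/NaCl/DTT/glycerol buffer, and was followed by washing, 0.1% formaldehyde crosslinking, proximity ligation, PCR amplification and Illumina NextSeq500 sequencing. Binding signal is the quotient of each hexamer's read frequency for a factor and its frequency for the tag-only sample.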
# [2] = molecular target: ETV5 (Homo sapiens, UniProt P41161 1-510); settings: protein: recombinant; tags: N-terminal GST; dsDNA, one strand shown
# Summary of the method: as §1
# [3] = molecular target: HSF1 (Homo sapiens, UniProt Q00613 1-529); settings: protein: recombinant; tags: N-terminal GST; chain copies: 3; dsDNA, one strand shown
# Summary of the method: as §1
# [4] = molecular target: T2, SPIC (Homo sapiens, UniProt Q8N5J4 1-248); settings: protein: recombinant; tags: N-terminal GST; dsDNA, one strand shown
# T2 sequence: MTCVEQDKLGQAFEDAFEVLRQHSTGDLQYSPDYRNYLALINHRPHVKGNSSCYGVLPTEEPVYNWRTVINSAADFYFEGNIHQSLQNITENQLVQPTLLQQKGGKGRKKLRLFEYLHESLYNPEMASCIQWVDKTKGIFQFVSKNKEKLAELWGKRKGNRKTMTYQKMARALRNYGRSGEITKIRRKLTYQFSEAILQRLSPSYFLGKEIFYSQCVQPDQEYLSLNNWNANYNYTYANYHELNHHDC
# Summary of the method: as §1
# [5] = molecular target: ELF4 (Homo sapiens, UniProt Q99607 1-663); settings: protein: recombinant; tags: N-terminal GST; dsDNA, one strand shown
# Summary of the method: as §1
# [6] = molecular target: T3, ELK4 (Homo sapiens, UniProt P28324-2 1-405); settings: protein: recombinant; tags: N-terminal GST; dsDNA, one strand shown
# T3 sequence: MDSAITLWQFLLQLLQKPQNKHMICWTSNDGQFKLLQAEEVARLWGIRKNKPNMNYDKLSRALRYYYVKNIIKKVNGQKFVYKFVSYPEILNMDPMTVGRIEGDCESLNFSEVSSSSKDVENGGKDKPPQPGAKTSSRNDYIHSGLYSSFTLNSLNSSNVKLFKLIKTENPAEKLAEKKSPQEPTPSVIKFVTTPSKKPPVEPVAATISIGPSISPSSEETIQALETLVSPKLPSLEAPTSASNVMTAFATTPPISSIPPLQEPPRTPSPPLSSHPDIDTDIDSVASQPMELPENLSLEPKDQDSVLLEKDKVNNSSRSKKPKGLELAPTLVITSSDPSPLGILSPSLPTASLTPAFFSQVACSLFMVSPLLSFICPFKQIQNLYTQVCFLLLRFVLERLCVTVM
# Summary of the method: as §1
# [7] = molecular target: T4, ETV2 (Homo sapiens, UniProt O00321 1-342); settings: protein: recombinant; tags: N-terminal GST; dsDNA, one strand shown
# T4 sequence: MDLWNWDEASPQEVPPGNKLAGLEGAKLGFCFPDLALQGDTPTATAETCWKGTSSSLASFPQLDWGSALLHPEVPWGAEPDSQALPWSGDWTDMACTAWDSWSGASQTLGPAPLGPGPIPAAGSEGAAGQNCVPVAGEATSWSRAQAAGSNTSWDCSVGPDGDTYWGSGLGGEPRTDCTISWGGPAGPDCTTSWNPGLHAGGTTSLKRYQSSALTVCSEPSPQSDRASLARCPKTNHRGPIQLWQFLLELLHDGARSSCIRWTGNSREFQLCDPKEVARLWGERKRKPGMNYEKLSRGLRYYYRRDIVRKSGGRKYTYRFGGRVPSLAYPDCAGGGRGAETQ
# Summary of the method: as §1
# [8] = molecular target: T5, ELF3 (Homo sapiens, UniProt P78545 1-371); settings: protein: recombinant; tags: N-terminal GST; dsDNA, one strand shown
# T5 sequence: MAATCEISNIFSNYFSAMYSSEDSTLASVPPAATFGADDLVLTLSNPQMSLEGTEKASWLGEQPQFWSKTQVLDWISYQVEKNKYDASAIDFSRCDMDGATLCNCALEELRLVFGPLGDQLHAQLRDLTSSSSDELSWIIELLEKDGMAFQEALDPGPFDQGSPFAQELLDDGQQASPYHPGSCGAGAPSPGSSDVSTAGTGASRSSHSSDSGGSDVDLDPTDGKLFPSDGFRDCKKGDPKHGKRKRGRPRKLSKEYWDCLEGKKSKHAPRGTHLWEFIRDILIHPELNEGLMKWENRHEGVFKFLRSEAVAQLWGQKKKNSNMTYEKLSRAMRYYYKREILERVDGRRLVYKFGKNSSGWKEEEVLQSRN
# Summary of the method: as §1
# [9] = molecular target: CRX (Homo sapiens, UniProt O43186 1-299); settings: protein: recombinant; tags: N-terminal GST; dsDNA, one strand shown
# Summary of the method: as §1
# [10] = molecular target: ETV1 (Homo sapiens, UniProt P50549 1-477); settings: protein: recombinant; tags: N-terminal GST; dsDNA, one strand shown
# Summary of the method: as §1
# [11] = molecular target: T6, ERF (Homo sapiens, UniProt P50548 1-548); settings: protein: recombinant; tags: N-terminal GST; dsDNA, one strand shown
# T6 sequence: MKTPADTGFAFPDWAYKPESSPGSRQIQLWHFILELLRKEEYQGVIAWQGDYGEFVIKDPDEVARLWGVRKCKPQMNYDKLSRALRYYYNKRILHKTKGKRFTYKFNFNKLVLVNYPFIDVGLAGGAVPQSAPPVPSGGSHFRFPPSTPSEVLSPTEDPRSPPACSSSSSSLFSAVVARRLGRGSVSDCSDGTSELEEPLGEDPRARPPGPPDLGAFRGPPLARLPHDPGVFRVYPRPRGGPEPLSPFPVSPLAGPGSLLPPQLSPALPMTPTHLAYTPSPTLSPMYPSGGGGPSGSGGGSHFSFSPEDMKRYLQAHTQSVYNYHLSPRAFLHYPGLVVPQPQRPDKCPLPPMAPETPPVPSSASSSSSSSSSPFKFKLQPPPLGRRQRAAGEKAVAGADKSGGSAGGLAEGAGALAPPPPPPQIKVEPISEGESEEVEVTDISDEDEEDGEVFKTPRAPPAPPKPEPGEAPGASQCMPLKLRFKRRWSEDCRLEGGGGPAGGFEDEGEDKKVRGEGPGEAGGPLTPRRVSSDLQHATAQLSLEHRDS
# Summary of the method: as §1
# [12] = molecular target: T7, ETV3L (Homo sapiens, UniProt Q6ZN32 1-361); settings: protein: recombinant; tags: N-terminal GST; dsDNA, one strand shown
# T7 sequence: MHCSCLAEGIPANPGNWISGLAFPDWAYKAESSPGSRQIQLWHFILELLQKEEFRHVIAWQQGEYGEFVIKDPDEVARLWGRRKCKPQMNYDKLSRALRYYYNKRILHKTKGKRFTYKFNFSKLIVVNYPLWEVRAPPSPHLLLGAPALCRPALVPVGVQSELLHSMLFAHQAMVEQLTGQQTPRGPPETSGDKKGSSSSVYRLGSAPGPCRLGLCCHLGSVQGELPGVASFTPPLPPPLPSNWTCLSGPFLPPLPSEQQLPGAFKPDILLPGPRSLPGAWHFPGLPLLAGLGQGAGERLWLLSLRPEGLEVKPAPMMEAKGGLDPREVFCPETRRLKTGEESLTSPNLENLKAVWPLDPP
# Summary of the method: as §1
# [13] = molecular target: T8, ETS2 (Homo sapiens, UniProt P15036 1-469); settings: protein: recombinant; tags: N-terminal GST; dsDNA, one strand shown
# T8 sequence: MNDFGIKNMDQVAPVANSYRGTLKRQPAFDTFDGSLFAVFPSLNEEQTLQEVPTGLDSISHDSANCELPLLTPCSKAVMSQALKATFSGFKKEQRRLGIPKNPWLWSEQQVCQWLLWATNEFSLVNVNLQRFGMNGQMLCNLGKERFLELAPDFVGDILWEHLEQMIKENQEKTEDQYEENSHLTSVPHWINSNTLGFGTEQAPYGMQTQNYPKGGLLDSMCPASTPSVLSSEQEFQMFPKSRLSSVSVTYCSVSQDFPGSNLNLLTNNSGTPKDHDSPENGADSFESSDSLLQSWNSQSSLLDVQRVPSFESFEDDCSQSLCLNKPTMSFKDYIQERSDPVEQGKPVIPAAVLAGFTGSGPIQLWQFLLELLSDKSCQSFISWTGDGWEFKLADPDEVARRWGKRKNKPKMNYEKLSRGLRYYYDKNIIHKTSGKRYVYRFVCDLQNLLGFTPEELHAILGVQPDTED
# Summary of the method: as §1
# [14] = molecular target: T9, SPDEF (Homo sapiens, UniProt O95238 1-335); settings: protein: recombinant; tags: N-terminal GST; dsDNA, one strand shown
# T9 sequence: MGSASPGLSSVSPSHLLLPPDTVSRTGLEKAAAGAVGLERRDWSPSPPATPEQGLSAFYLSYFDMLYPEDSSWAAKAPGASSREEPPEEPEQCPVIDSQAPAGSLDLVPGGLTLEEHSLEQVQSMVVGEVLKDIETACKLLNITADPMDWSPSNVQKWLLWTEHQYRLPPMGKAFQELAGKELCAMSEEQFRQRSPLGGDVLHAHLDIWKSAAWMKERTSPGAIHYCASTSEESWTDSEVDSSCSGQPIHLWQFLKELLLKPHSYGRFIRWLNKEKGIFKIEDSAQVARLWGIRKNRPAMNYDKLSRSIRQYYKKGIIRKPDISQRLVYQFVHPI
# Summary of the method: as §1
# [15] = molecular target: T10, ETV7 (Homo sapiens, UniProt Q9Y603 1-341); settings: protein: recombinant; tags: N-terminal GST; dsDNA, one strand shown
# T10 sequence: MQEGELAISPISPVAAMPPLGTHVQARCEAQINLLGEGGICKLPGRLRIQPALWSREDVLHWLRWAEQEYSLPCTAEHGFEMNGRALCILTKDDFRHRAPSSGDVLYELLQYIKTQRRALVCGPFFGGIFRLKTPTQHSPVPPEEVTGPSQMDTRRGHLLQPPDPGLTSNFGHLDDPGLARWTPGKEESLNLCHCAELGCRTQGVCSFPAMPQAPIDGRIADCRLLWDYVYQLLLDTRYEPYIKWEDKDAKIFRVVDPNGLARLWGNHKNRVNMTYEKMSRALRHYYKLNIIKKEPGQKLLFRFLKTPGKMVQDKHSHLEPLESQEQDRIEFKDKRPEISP
# Summary of the method: as §1
# [16] = molecular target: T11, ELF5 (Homo sapiens, UniProt Q9UKW6-2 1-255); settings: protein: recombinant; tags: N-terminal GST; dsDNA, one strand shown
# T11 sequence: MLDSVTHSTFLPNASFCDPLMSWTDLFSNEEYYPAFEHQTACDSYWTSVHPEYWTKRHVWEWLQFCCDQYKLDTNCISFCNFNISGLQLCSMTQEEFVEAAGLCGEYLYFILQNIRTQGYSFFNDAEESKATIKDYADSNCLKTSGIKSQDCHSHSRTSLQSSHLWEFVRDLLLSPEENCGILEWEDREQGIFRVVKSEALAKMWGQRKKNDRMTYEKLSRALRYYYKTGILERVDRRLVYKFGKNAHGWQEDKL
# Summary of the method: as §1
# [17] = molecular target: T12, ETV3 (Homo sapiens, UniProt P41162-2 1-143); settings: protein: recombinant; tags: N-terminal GST; dsDNA, one strand shown
# T12 sequence: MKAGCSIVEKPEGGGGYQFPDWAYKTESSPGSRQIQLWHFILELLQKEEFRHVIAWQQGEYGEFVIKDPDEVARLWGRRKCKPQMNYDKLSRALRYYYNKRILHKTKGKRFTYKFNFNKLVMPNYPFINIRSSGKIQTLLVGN
# Summary of the method: as §1
# [18] = molecular target: ETV6 (Homo sapiens, UniProt P41212 1-452); settings: protein: recombinant; tags: N-terminal GST; dsDNA, one strand shown
# Summary of the method: as §1
# ETV5, sequence (P41161 whole entry): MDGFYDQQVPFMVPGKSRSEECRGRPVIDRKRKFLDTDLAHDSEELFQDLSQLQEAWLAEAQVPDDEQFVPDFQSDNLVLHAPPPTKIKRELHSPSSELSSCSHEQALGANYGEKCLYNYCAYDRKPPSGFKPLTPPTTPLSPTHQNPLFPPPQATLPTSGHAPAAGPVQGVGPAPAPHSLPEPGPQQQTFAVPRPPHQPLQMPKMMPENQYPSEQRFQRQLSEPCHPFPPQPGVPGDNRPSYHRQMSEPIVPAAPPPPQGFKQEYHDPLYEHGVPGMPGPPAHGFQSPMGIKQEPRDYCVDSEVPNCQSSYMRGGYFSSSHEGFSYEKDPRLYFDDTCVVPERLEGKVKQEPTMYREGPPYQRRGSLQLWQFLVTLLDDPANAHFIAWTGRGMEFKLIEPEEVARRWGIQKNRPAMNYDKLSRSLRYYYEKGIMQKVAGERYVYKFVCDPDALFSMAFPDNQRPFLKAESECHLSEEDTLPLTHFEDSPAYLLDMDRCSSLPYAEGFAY
# HSF1, sequence (Q00613 whole entry): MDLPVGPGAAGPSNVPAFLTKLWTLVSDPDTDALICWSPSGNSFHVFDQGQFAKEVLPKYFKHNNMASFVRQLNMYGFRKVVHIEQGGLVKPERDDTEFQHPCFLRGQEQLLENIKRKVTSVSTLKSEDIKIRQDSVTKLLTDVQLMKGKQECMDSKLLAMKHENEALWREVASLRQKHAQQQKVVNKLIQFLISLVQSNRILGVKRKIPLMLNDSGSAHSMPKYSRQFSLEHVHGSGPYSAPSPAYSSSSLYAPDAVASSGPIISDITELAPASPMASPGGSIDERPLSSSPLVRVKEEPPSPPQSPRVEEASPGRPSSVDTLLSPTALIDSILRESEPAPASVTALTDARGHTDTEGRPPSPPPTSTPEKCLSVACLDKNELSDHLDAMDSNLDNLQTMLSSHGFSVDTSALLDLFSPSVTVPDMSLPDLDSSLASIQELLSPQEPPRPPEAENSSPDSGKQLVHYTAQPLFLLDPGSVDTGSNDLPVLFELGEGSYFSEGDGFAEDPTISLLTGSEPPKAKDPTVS
# CRX, sequence (O43186 whole entry): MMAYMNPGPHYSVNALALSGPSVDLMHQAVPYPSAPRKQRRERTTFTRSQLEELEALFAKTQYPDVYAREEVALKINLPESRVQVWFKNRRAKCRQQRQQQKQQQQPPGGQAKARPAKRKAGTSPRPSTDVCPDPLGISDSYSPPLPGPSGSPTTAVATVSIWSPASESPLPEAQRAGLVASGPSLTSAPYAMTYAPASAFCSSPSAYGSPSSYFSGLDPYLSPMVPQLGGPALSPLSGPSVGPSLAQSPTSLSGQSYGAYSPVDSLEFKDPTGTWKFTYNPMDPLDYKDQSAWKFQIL
# ETV6, sequence (P41212 whole entry): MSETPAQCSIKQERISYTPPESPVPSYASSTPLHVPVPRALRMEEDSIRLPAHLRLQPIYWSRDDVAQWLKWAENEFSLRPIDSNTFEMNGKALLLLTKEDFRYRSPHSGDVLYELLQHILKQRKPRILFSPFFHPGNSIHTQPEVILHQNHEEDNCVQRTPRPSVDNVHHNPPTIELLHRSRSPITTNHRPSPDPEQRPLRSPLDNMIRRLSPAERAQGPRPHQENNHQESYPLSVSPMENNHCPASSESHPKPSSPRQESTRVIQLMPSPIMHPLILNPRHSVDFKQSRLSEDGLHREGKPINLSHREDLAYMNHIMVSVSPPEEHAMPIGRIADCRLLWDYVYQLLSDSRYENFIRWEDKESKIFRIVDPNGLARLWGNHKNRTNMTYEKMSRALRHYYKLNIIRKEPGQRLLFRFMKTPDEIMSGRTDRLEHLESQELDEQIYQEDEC
# ETV1, sequence (P50549 whole entry): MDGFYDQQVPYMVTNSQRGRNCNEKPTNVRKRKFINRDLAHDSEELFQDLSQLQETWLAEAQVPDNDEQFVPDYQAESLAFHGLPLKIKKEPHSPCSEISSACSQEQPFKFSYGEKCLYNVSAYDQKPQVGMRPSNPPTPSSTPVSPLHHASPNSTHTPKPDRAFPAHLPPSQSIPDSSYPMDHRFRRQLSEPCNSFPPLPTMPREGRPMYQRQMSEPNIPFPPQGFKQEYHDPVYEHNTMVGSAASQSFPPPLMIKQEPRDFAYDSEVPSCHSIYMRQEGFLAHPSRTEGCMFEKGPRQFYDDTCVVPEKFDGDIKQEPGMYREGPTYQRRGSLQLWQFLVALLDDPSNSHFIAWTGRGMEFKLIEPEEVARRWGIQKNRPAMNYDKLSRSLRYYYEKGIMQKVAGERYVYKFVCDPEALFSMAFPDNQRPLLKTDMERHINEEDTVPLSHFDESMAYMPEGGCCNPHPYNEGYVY
# ELF4, sequence (Q99607 whole entry): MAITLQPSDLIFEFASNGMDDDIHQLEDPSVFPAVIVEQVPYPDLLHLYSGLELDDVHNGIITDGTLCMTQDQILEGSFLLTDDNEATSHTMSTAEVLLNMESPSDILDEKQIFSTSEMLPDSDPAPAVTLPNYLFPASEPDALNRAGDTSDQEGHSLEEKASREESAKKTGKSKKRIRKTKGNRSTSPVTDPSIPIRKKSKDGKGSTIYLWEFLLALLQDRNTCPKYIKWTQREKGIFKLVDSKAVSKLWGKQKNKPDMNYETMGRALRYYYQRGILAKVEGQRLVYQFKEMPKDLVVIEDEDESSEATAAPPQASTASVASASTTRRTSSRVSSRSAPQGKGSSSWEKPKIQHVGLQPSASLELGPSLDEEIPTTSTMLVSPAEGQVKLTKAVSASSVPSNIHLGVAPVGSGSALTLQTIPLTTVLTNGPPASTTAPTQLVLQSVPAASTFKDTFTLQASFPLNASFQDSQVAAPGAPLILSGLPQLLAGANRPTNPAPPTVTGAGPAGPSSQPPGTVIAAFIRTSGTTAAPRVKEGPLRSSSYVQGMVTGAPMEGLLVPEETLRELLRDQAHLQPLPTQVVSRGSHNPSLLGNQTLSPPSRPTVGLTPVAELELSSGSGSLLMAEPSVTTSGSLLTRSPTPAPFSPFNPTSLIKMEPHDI
sequence,measurement,setting,value
TGACCG,binding signal,[1],"1.66 fold enrichment (6-mer frequency, TF over GST control)"
same,binding signal,[2],"1.33 fold enrichment (6-mer frequency, TF over GST control)"
same,binding signal,[3],"1.17 fold enrichment (6-mer frequency, TF over GST control)"
same,binding signal,[4],"1.68 fold enrichment (6-mer frequency, TF over GST control)"
same,binding signal,[5],"1.47 fold enrichment (6-mer frequency, TF over GST control)"
same,binding signal,[6],"1.4 fold enrichment (6-mer frequency, TF over GST control)"
same,binding signal,[7],"1.52 fold enrichment (6-mer frequency, TF over GST control)"
same,binding signal,[8],"1.66 fold enrichment (6-mer frequency, TF over GST control)"
same,binding signal,[9],"1.1 fold enrichment (6-mer frequency, TF over GST control)"
same,binding signal,[10],"1.56 fold enrichment (6-mer frequency, TF over GST control)"
same,binding signal,[11],"1.41 fold enrichment (6-mer frequency, TF over GST control)"
same,binding signal,[12],"1.41 fold enrichment (6-mer frequency, TF over GST control)"
same,binding signal,[13],"1.55 fold enrichment (6-mer frequency, TF over GST control)"
same,binding signal,[14],"1.44 fold enrichment (6-mer frequency, TF over GST control)"
same,binding signal,[15],"1.49 fold enrichment (6-mer frequency, TF over GST control)"
same,binding signal,[16],"1.4 fold enrichment (6-mer frequency, TF over GST control)"
same,binding signal,[17],"1.53 fold enrichment (6-mer frequency, TF over GST control)"
same,binding signal,[18],"1.36 fold enrichment (6-mer frequency, TF over GST control)"
